Results on 6 compounds are retold here after PubChem BioAssay (EPA / NIEHS).

Calls of active or inactive are those of the source. Rule for the calls: active = hit-call score of the fitted dose curve at least 0.9, where 1 is the maximum; inactive = score below 0.9.

Read-out in assay [1]: Human Leukocyte Antigen - DR isotype (HLADR), HLA-DRA (gene 3122)
As to the kind of experiment: BSK_BE3C_HLADR: BioMAP Diversity Plus: BE3C Assay for Human Leukocyte Antigen - DR isotype (HLADR) Biomarker Activity (AID 2283032). The settings on record: primary human bronchial epithelial cells; actives raise or lower the signal. The gist of the method:
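BioMAP BE3C format: human bronchial epithelium, 24 h compound treatment, ELISA detection of HLA-DR, with bidirectional analysis relative to DMSO.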

Read-out in assay [2]: Vascular cell adhesion molecule 1 (VCAM1), VCAM1 (gene 7412)
As to the kind of experiment: BSK_4H_VCAM1: BioMAP Diversity Plus: 4H Assay for Vascular cell adhesion molecule 1 (VCAM1) Biomarker Activity (AID 2283033).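 Note: cell-surface VCAM-1 protein measured by ELISA.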 The settings on record: primary human endothelial cells (HUVEC); actives raise or lower the signal. In outline: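 In this human endothelial (HUVEC) system, biomarker ELISA was run 24 h after compound addition, and total protein in parallel wells was assessed by SRB at 560 nm; DMSO served as negative control.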

Read-out in assay [3]: Interferon-gamma inducible Protein 10 (IP10), CXCL10 (gene 3627)
The assay can be described thus: BSK_BE3C_IP10: BioMAP Diversity Plus: BE3C Assay for Interferon-gamma inducible Protein 10 (IP10) Biomarker Activity (AID 2283034). Particulars: primary human bronchial epithelial cells; actives raise or lower the signal. In outline: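 BE3C cells (human bronchial epithelial, primary); 24 h exposure; ELISA for IP-10; DMSO-referenced bidirectional fit.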

Read-out in assay [4]: Monokine induced gamma interferon (MIG), CXCL9 (gene 4283)
The assay can be described thus: BSK_BE3C_MIG: BioMAP Diversity Plus: BE3C Assay for Monokine induced gamma interferon (MIG) Biomarker Activity (AID 2283035). The settings on record: primary human bronchial epithelial cells; actives raise or lower the signal. The gist of the method:
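Dose cells (human primary bronchial epithelial), incubate 24 h, quantify MIG by ELISA, then fit concentration–response in both directions relative to DMSO control.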

Read-out in assay [5]: Transforming growth factor beta 1 (TGFb1), TGFB1 (gene 7040)
As to the kind of experiment: BSK_BE3C_TGFb1: BioMAP Diversity Plus: BE3C Assay for Transforming growth factor beta 1 (TGFb1) Biomarker Activity (AID 2283036;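 note: TGF-b1 protein level measured by ELISA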). The settings on record: primary human bronchial epithelial cells; actives raise or lower the signal. The gist of the method:
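TGF-b1 measured via ELISA, 24 h after chemical dosing of human bronchial epithelial cells (BE3C). Overt cytotoxicity assessed in parallel by SRB (0.1%, TCA-fixed, 560 nm); analysis bidirectional relative to DMSO.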

Read-out in assay [6]: urokinase plasminogen activator (uPA), PLAU (gene 5328)
The assay can be described thus: BSK_BE3C_uPA: BioMAP Diversity Plus: BE3C Assay for urokinase plasminogen activator (uPA) Biomarker Activity (AID 2283038).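 Note: uPA protein level quantified by ELISA in cell cultures; uPA read one day after compound addition.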 Particulars: primary human bronchial epithelial cells; actives raise or lower the signal. The gist of the method: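 ELISA read-out of uPA in human lung primary bronchial epithelial cultures, 24 h post-dosing. Gain or loss of signal fitted bidirectionally relative to DMSO baseline; cytotoxicity checked in parallel cultures via SRB total protein stain.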

Read-out in assay [7]: Urokinase-type plasminogen activator receptor (uPAR), PLAUR (gene 5329)
As to the kind of experiment: BSK_BE3C_uPAR: BioMAP Diversity Plus: BE3C Assay for Urokinase-type plasminogen activator receptor (uPAR) Biomarker Activity (AID 2283039).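 Note: uPAR protein level measured by ELISA on the cells; cells exposed to compound for one day before measurement.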 Particulars: primary human bronchial epithelial cells; actives raise or lower the signal. In outline:
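Chemically treated human bronchial epithelial cells (lung primary) are assayed for uPAR by ELISA after 24 h, with data fitted in both directions using DMSO as negative control.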

Read-out in assay [8]: Interleukin-6 (IL6), IL6 (gene 3569)
The assay can be described thus: BSK_CASM3C_IL6: BioMAP Diversity Plus: CASM3C Assay for Interleukin-6 (IL6) Biomarker Activity for (AID 2283040). Particulars: primary human coronary artery smooth muscle cells; actives raise or lower the signal.

Read-out in assay [9]: Tissue plasminogen activator (tPA), PLAT (gene 5327)
The assay can be described thus: BSK_BE3C_tPA: BioMAP Diversity Plus: BE3C Assay for Tissue plasminogen activator (tPA) Biomarker Activity (AID 2283041).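 Note: tPA level quantified by ELISA one day after compound addition.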 Particulars: primary human bronchial epithelial cells; actives raise or lower the signal. The gist of the method:
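Using human lung primary bronchial epithelial cells, tPA was measured by ELISA 24 h after dosing; data fitted relative to DMSO.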

Read-out in assay [10]: Interleukin-8 (IL8), CXCL8 (gene 3576)
As to the kind of experiment: BSK_CASM3C_IL8: BioMAP Diversity Plus: CASM3C Assay for Interleukin-8 (IL8) Biomarker Activity (AID 2283042).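 Note: IL-8 protein level quantified by ELISA.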 The settings on record: primary human coronary artery smooth muscle cells; actives raise or lower the signal.

Read-out in assay [11]: Human Leukocyte Antigen - DR isotype (HLADR), HLA-DRA (gene 3122)
As to the kind of experiment: BSK_CASM3C_HLADR: BioMAP Diversity Plus: CASM3C Assay for Human Leukocyte Antigen - DR isotype (HLADR) Biomarker Activity (AID 2283043).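 Note: cell-surface HLA-DR protein level quantified by ELISA.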 The settings on record: primary human coronary artery smooth muscle cells; actives raise or lower the signal.

Read-out in assay [12]: Macrophage colony-stimulating factor (MCSF), CSF1 (gene 1435)
The assay can be described thus: BSK_CASM3C_MCSF: BioMAP Diversity Plus: CASM3C Assay for Macrophage colony-stimulating factor (MCSF) Biomarker Activity (AID 2283044).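 Note: M-CSF protein amount quantified by ELISA after 24 h exposure.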 Particulars: primary human coronary artery smooth muscle cells; actives raise or lower the signal.

Read-out in assay [13]: Low-density lipoprotein receptor (LDLR), LDLR (gene 3949)
As to the kind of experiment: BSK_CASM3C_LDLR: BioMAP Diversity Plus: CASM3C Assay for Low-density lipoprotein receptor (LDLR) Biomarker Activity (AID 2283045).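 Note: LDLR protein level on the cell surface quantified by ELISA.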 Particulars: primary human coronary artery smooth muscle cells; actives raise or lower the signal.

Read-out in assay [14]: Monocyte Chemoattractant Protein-1 (MCP1), CCL2 (gene 6347)
As to the kind of experiment: BSK_CASM3C_MCP1: BioMAP Diversity Plus: CASM3C Assay for Monocyte Chemoattractant Protein-1 (MCP1) Biomarker Activity (AID 2283046).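 Note: MCP-1 level quantified by ELISA 24 h after dosing.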 The settings on record: primary human coronary artery smooth muscle cells; actives raise or lower the signal.

Assay [15] in a line: BSK_CASM3C_Proliferation: Cell Proliferation Assessment in the BioMAP Diversity Plus: CASM3C Assay (AID 2283047).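 Note: sulforhodamine B total protein stain as relative cell number at 560 nm; sub-confluent cells exposed 48 h before staining; fitted both ways against DMSO so gain or loss of cell number.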 Particulars: primary human coronary artery smooth muscle cells.
Read-out in assay [16]: Monokine induced gamma interferon (MIG), CXCL9 (gene 4283)
As to the kind of experiment: BSK_CASM3C_MIG: BioMAP Diversity Plus: CASM3C Assay for Monokine induced gamma interferon (MIG) Biomarker Activity (AID 2283048).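 Note: MIG protein level measured by ELISA.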 The settings on record: primary human coronary artery smooth muscle cells; actives raise or lower the signal.

Read-out in assay [17]: serum amyloid A (SAA), SAA1 (gene 6288)
The assay can be described thus: BSK_CASM3C_SAA: BioMAP Diversity Plus: CASM3C Assay for serum amyloid A (SAA) Biomarker Activity (AID 2283049).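 Note: SAA protein level quantified by ELISA.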 The settings on record: primary human coronary artery smooth muscle cells; actives raise or lower the signal.

Assay [18] is described as follows: BSK_CASM3C_SRB: Viability Assessment in the BioMAP Diversity Plus: CASM3C Assay (AID 2283050).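 Note: total protein by SRB staining as cytotoxicity measure in parallel cultures.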 Particulars: primary human coronary artery smooth muscle cells.
Read-out in assay [19]: Thrombomodulin, THBD (gene 7056)
The assay can be described thus: BSK_CASM3C_Thrombomodulin: BioMAP Diversity Plus: CASM3C Assay for Thrombomodulin Biomarker Activity (AID 2283051).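 Note: thrombomodulin protein level measured by ELISA 24 h after dosing.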 The settings on record: primary human coronary artery smooth muscle cells; actives raise or lower the signal.

Read-out in assay [20]: Plasminogen activator inhibitor-1 (PAI1), SERPINE1 (gene 5054)
As to the kind of experiment: BSK_BE3C_PAI1: BioMAP Diversity Plus: BE3C Assay for Plasminogen activator inhibitor-1 (PAI1) Biomarker Activity (AID 2283037). The settings on record: primary human bronchial epithelial cells; actives raise or lower the signal. The gist of the method:
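In this multiplexed primary-cell system, bronchial epithelial cells receive test chemical and are sampled at 24 h. PAI-1 is read by ELISA, with DMSO serving as negative control for bidirectional fitting.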

`Nc1ccc([N+](=O)[O-])cc1`: the outcome in [1], in assay [2], in [3], in [4], in assay [5] and in assay [6] was inactive. Besides, the outcome in assay [7], in assay [8], in assay [9], in assay [10], in [11] and in [12] was inactive. Further, the result in assay [13], in assay [14], in assay [15], in assay [16], in [17] and in [18] was inactive. The result in assay [19] was inactive.

For the compound `Nc1ccc(Oc2ccc(N)cc2)cc1`, the result in assay [1], in [2], in assay [3], in assay [4], in assay [6] and in assay [7] was inactive. Also, the outcome in assay [8], in assay [9], in [10], in assay [11], in [12] and in [13] was inactive. Also, the result in assay [14], in [15], in assay [16], in assay [17], in assay [18] and in assay [19] was inactive.

With `CCCCOC(=O)c1ccccc1C(=O)OCc1ccccc1`, the outcome in assay [1], in assay [2], in assay [3], in assay [20], in [6] and in assay [7] was inactive. For the same compound, the outcome in [8], in [9], in [10], in assay [11], in assay [12] and in assay [13] was inactive. Moreover, the result in assay [14], in assay [15], in assay [16], in assay [17] and in [18] was inactive. Moreover, the AC50 in assay [19] was 20 µM (active).

As to `N#CC(Br)(Br)C(N)=O`, the outcome in assay [1], in [2], in [3], in assay [4], in [5] and in assay [20] was inactive. Moreover, the outcome in assay [6], in [7], in assay [8], in [9], in [10] and in assay [11] was inactive. Also, the outcome in [12], in assay [13], in [14], in assay [15], in assay [16] and in [17] was inactive. In addition, the result in [18] and in [19] was inactive.

Take `CCCCC(CC)COC(=O)c1ccc(C(=O)OCC(CC)CCCC)c(C(=O)OCC(CC)CCCC)c1` (stereo not drawn): the result in assay [1], in assay [2], in assay [3], in [5], in assay [20] and in assay [6] was inactive. Besides, the outcome in assay [7], in assay [8], in [9], in [10], in assay [11] and in [12] was inactive. Further, the outcome in assay [13], in [14], in assay [15], in assay [16], in [17] and in assay [18] was inactive. In [19], the result was inactive.

`Cc1ccc(N=C=O)cc1N=C=O`: the outcome in [1], in assay [2], in [4], in [20], in assay [6] and in assay [7] was inactive. In addition, the outcome in [8], in assay [9], in [10], in assay [12], in [13] and in assay [14] was inactive. In addition, the result in [16], in assay [17], in assay [18] and in [19] was inactive. Besides, the concentration at half-maximal activity (AC50) in [3] was 20 µM (active); in assay [11], 28.5 µM (active); in [15], 20 µM (active).
